# Assay outcomes as filed in PubChem BioAssay.
# KCNQ2 enhance – potentiators of rat KCNQ2 potassium channel | O88943 | CHO-K1 KCNQ2, FluxOR thallium flux fluorescence; active compounds read high | B-score at 10 µM | actives 0.54% (n = 310,000);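 active = fluorescence ratio B-score at least 3 SD of library B-scores, with initial fluorescence B-score within 3 of them, cut at about 5.3 in these data; same plate scores as AID 2156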;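 note: B-score of peak minus minimum over baseline fluorescence ratio after K+ and Tl+ stimulus; positive B-score means potentiation of KCNQ2 with more thallium influx and brighter signal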
# Target sequence (O88943 whole entry, looked up): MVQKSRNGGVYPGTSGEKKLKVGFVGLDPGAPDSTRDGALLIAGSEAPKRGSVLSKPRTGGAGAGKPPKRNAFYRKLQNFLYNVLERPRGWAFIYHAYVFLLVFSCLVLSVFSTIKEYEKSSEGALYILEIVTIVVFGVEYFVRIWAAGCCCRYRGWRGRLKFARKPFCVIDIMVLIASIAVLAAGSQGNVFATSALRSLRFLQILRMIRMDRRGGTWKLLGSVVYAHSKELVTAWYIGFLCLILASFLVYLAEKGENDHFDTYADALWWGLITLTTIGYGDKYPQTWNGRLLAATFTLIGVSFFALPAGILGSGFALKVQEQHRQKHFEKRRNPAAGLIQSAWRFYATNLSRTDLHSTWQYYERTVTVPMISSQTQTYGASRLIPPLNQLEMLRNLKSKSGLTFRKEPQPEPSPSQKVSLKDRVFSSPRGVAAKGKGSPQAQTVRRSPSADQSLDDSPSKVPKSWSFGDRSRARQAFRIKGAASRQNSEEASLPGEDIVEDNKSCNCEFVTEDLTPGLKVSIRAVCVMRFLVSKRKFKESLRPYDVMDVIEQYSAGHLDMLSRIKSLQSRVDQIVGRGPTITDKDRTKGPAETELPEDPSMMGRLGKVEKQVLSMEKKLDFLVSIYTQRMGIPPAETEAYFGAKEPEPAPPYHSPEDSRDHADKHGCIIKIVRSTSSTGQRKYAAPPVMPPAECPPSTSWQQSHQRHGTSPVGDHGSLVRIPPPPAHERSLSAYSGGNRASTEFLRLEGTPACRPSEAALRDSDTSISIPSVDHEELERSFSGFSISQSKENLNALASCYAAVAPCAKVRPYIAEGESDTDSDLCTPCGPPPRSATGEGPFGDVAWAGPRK
# KCNQ2 inh – inhibitors of rat KCNQ2 potassium channel | CHO-K1 KCNQ2, FluxOR thallium flux, 20 min; active compounds read low | AID 2156 | actives 1.1% (n = 310,000) | O88943 | B-score at 10 µM;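 active = fluorescence ratio B-score at most minus 3 library SDs, with starting brightness B-score within 2 library SDs, cut at about -5.5 in these data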
# Active calls of the source: *; i = inactive; x = no result shown. Hits are enriched below; roughly 1.6% of the tested compounds scored in any of these assays.
SMILES,KCNQ2 enhance,KCNQ2 inh
COc1ccc(-c2cc(N)n(S(=O)(=O)c3c(F)c(F)c(F)c(F)c3F)n2)cc1OC,-8.8,-8.8*
CCCNCc1cc(Br)ccc1OCC(=O)NCCc1ccccc1,0.72,i
Cc1ccc(CNC(=O)c2cn(C3CCCC3)c(=O)c3c2c2ccccc2n3C)o1,-8,-8*
COc1cccc(CNn2cnnc2)c1O,-5.6,-5.6*
Cc1ccc(S(=O)(=O)n2c(C)nc3ccccc32)cc1,-7.3,-7.3*
Cc1cc(Cl)ccc1OCCCC(=O)NC1CCN(C)CC1,0.22,i
Cc1ccc(S(=O)(=O)N2CCN(Cc3ccccc3C(F)(F)F)CC2)cc1,-6,-6*
Cc1nn(CC(=O)NCc2ccccc2)c(C)c1[N+](=O)[O-],x,i
O=C(Oc1ccccc1)c1cccc2cccc(C(=O)Oc3ccccc3)c12,-5.8,-5.8*
Cc1ccc(S(=O)(=O)N(C)CCCC(=O)Nc2ccc(C)cc2C)cc1,6.2*,i
O=[n+]1cc(-c2cc3ccccc3o2)n([O-])c2c1CCCC2,1.7,i
COc1ccc(C(=O)Nc2ccnn2C2CCN(C(=O)c3cnsn3)CC2)cc1,x,i
Cc1cc(/C=N/n2cnnc2)c(C)n1-c1ccc(OCc2ccc(F)cc2)cc1,-6.2,-6.2*
O=C(Cn1nc(C(F)F)cc1C(F)F)NNC(=S)Nc1ccc(Cl)cc1,x,i
COc1cc2c(cc1OC)C(c1ccc(-c3cc(Cl)ccc3Cl)o1)=NCC2,x,i
O=C(Nc1nccs1)c1cc(-c2ccncc2)nc2ccccc12,x,i
CCN(CC)S(=O)(=O)c1cc(OC)ccc1N=Nc1ccc(O)c2ncccc12,2,i
COc1cc(C2=NOC(C(=O)N3CCCCCC3)C2)cc(OC)c1OC (configuration not stated),-6.6,-6.6*
COc1ccccc1CN(C)C(=O)c1sccc1-c1ccccc1,-6.5,-6.5*
COc1cccc(CNC(=O)C2=C(C)C(=O)OC23CCC(C)CC3)c1 (configuration not stated),-6.9,-6.9*
O=C(COC(=O)c1c(Cl)cccc1Cl)NC1CCCCC1,x,i
O=C(NC1CCN(Cc2ccccc2)CC1)c1ccccc1OCc1ccccc1,x,i
O=C(Cn1c(=O)n(Cc2ccco2)c(=O)c2c3c(sc21)CCCCC3)Nc1ccccc1,x,i
CC(CC(=O)Nc1nc2ccccc2[nH]1)c1ccccc1 (configuration not stated),x,i
COc1ccc(-c2cc(-c3cc(C)ccc3O)[nH]n2)cc1,0.62,i
SMILES,KCNQ2 enhance,KCNQ2 inh
O/N=C/c1cc(Br)cc(Br)c1OCc1ccccc1,-5.6,-5.6*
CN(C)CCn1c(=N)n(CC(O)c2ccc(Cl)c(Cl)c2)c2ccccc21 (configuration not stated),1.2,i
O=C(CN1C(=O)CC(c2ccccc2)=Nc2ccccc21)NCc1ccccc1,-5.6,-5.6*
O=C(Nc1ccc(F)cc1Cl)c1ccc2c(=O)n3c(nc2c1)CCCCC3,0.6,i
O=C(Nc1cccc2c1CCCC2)c1ccccc1Cl,0.46,i
Cc1ccc(Oc2nc3c(C)cccn3c(=O)c2/C=C(\C#N)C(N)=O)cc1,0.12,i
CCCc1cc(-c2n[nH]c(=S)n2CC(C)C)cs1,6.4*,i
Cc1cc(C)c2nc(SC3CCOC3=O)cc(C)c2c1 (configuration not stated),0.27,i
Cc1ccc(C(=O)N[C@@H](C)CN2C3=NC[C@H](C(C)C)N3C[C@H]2Cc2ccc(O)cc2)cc1Br,x,i
Cc1ccc(C(=O)NCCN2CCNC2=O)cc1,1.6,i
COc1cc(N/N=C(\C)c2ccc(N)cc2)nc(-c2ccccc2)n1,-6.8,-6.8*
CSc1nc(Cl)cc(Nc2ccccc2N)n1,-6,-6*
Cc1cccc(-c2ccc(NC(=O)C3CCN(CC4CC4)CC3)cc2)c1,x,i
O=C(NCC(c1ccco1)N1CCc2ccccc2C1)c1ccccc1Br (configuration not stated),x,i
COc1ccc(Cl)cc1NC(=S)NN1CCOCC1,x,i
Cc1cccc(COCC(Cc2ccccc2)N2CCN(C(=O)c3cc(Cl)cc(Cl)c3)CCC2=O)c1 (configuration not stated),x,i
O=C(Nc1ccc(F)cc1)c1sccc1SCc1cccc(C(F)(F)F)c1,x,i
CCN(CC)c1ccc(NC(=O)C2CCCC2)cc1,3.5,i
COc1cc2c(cc1OC)C(c1ccc(-c3ccc(Cl)c(Cl)c3)o1)=NCC2,-8.8,-8.8*
COc1cccc(/C=N/NC(=O)c2nc(-c3ccccc3)cc(-c3ccccc3)n2)c1,-6.9,-6.9*
O=S(=O)(c1ccc(Cl)cc1)N1CCCC1c1nc(-c2ccc(Cl)cc2)no1 (configuration not stated),x,i
Cc1cccc(NC(=O)c2cnn(-c3ccccc3)c2C)c1C,x,i
Cc1ccc(C(=O)Nc2nnn(C)n2)cc1,x,i
Cc1ccc(-n2cccc2/C=C2/C(=N)N3C(=NC2=O)SN=C3S(C)(=O)=O)cc1,x,i
CCn1c(COc2ccc(Cl)cc2)nnc1SC1CCc2ccccc2C1=O (configuration not stated),x,i
SMILES,KCNQ2 enhance,KCNQ2 inh
COc1ccc2nc(N3CCCCC3)c(/C=C3\SC(=S)NC3=O)cc2c1,11*,i
Cc1ccc(C23CC4CC(CC(NC(=O)NCCN(C)C)(C4)C2)C3)cc1,x,i
COc1ccc(OC)c(-c2[nH]nc3c2C(c2ccco2)C(C#N)=C(N)O3)c1 (configuration not stated),1.1,i
COc1ccc(-n2nc3cc(C)c(NC(=S)NC(=O)c4ccccc4C)cc3n2)cc1,0.72,i
Cc1cc(C)n(-c2nc3ccccc3c(=O)n2OCC(=O)Nc2c(C)cccc2C)n1,-6,-6*
O=C(NCCN1CCCC1)c1ccc2c(=O)n(CCc3ccccc3)c(=O)[nH]c2c1,-6,-6*
O=C(NCc1cccs1)C1CCCN1C(=O)NC1CCCCC1 (configuration not stated),x,i
Cc1nc2ccc(NC(=O)NCc3ccco3)cc2s1,0.31,i
CC(C)C(NC(=O)CCN1C(=O)c2ccccc2C1=O)c1ccccc1 (configuration not stated),x,i
Cc1ccc(NC(=O)C(OC(=O)c2ccccc2Cl)c2ccccc2)cc1Cl (configuration not stated),x,i
Cc1ccc(NC(=O)CCn2nc(C)cc2C)cc1,1.8,i
CN(CCCN1c2ccccc2CCc2ccccc21)CC(=O)c1ccc(Cl)cc1,x,i
Cc1cc(C(=O)NCC(=O)OC(C(=O)Nc2cc(C(F)(F)F)ccc2Cl)c2ccccc2)ccc1[N+](=O)[O-] (configuration not stated),-5.8,-5.8*
Oc1ccc(NCc2cccc(OCc3ccc(F)cc3)c2)cc1,-5.8,-5.8*
O=C(CNS(=O)(=O)c1ccc(Br)s1)NCc1ccc(F)cc1,-5.9,-5.9*
O=C1C2C3CCC(O3)C2C(=O)N1c1cccc(O)c1 (configuration not stated),0.13,i
CN1/C(=C/C=N/n2cnnc2)C(C)(C)c2ccccc21,1.5,i
